Data: the supplement of paper PMC4206461
A number with no mark means an inactive call.

The compounds below were run on Pseudomonas aeruginosa PA14 dppA1-A5 penta mutant + pBBR5.DppA1 (PA14_58350) (assay: respiration area under curve with compound as sole nitrogen source, 24 h (OmniLog AUC (arbitrary units)); higher = more respiration / better utilisation as nitrogen source, active = 2000 or more).
Experimental: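 Biolog Phenotype MicroArray plates PM6-PM8: each di/tripeptide is the sole nitrogen source. Tetrazolium reduction was read in the OmniLog for 24 h at 37°C and summarised as area under the respiration curve (arbitrary units). Values below 2000 count as no respiration. Strain is the SBP penta mutant complemented with DppA1 on a plasmid under its native promoter. Lys/His/Cys peptides are excluded.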

SMILES	respiration area under curve
CC(C)[C@H](NC(=O)[C@@H](N)Cc1ccc(O)cc1)C(=O)O (plate: PM8)	6630 (active)
CC(C)C[C@H](N)C(=O)N[C@@H](CO)C(=O)O (plate: PM7)	12700 (active)
NC(N)=NCCC[C@H](N)C(=O)N[C@@H](Cc1ccccc1)C(=O)O (plate: PM6)	7570 (active)
CC(C)[C@H](NC(=O)[C@H](C)N)C(=O)O (plate: PM8)	7610 (active)
CC[C@H](C)[C@H](NC(=O)[C@@H](N)C(C)C)C(=O)O (plate: PM7)	6870 (active)
C[C@@H](NC(=O)CN)C(=O)O (plate: PM8)	3490 (active)
CC[C@H](C)[C@H](N)C(=O)N[C@@H](CCCN=C(N)N)C(=O)O (plate: PM6)	7890 (active)
CC(C)[C@H](N)C(=O)N[C@@H](CCCN=C(N)N)C(=O)O (plate: PM7)	12100 (active)
CSCC[C@H](N)C(=O)N[C@@H](CCC(N)=O)C(=O)O (plate: PM7)	8220 (active)
N[C@@H](Cc1c[nH]c2ccccc12)C(=O)N[C@@H](CO)C(=O)O (plate: PM7)	2890 (active)
CSCC[C@H](N)C(=O)N[C@@H](CC(=O)O)C(=O)O (plate: PM7)	4440 (active)
N[C@@H](CCC(=O)O)C(=O)N[C@@H](CC(=O)O)C(=O)O (plate: PM6)	19.3
CC[C@H](C)[C@H](N)C(=O)N1CCC[C@H]1C(=O)O (plate: PM6)	5060 (active)
C[C@@H](O)[C@H](NC(=O)CN)C(=O)O (plate: PM6)	2750 (active)
N[C@@H](Cc1c[nH]c2ccccc12)C(=O)N[C@@H](CC(=O)O)C(=O)O (plate: PM7)	502
NCC(=O)N[C@@H](Cc1ccc(O)cc1)C(=O)O (plate: PM6)	1420
NCC(=O)NCC(=O)O (plate: PM6)	2050 (active)
N[C@@H](Cc1c[nH]c2ccccc12)C(=O)N[C@@H](CCC(=O)O)C(=O)O (plate: PM7)	1070

SMILES	respiration area under curve
C[C@H](NC(=O)CN)C(=O)O (plate: PM6)	2380 (active)
CC(C)CC(N)C(=O)NC(CC(=O)O)C(=O)O (stereo not given) (plate: PM6)	4660 (active)
O=C(O)[C@H](CO)NC(=O)[C@@H]1CCCN1 (plate: PM8)	5440 (active)
C[C@@H](O)[C@H](N)C(=O)N[C@@H](CCCN=C(N)N)C(=O)O (plate: PM7)	14200 (active)
O=C(O)[C@H](Cc1c[nH]c2ccccc12)NC(=O)[C@@H]1CCCN1 (plate: PM8)	1320
CSCCC(NC(=O)C(N)C(C)C)C(=O)O (stereo not given) (plate: PM8)	2570 (active)
CC(C)C[C@H](N)C(=O)NCC(=O)O (plate: PM6)	5940 (active)
CC(C)[C@H](NC(=O)[C@@H](N)Cc1c[nH]c2ccccc12)C(=O)O (plate: PM8)	1060
CC(C)C[C@H](N)C(=O)NCC(=O)NCC(=O)O (plate: PM8)	8090 (active)
CC(C)[C@H](NC(=O)[C@@H](N)CC(N)=O)C(=O)O (plate: PM6)	5500 (active)
CC(C)C[C@H](N)C(=O)N[C@H](C(=O)O)C(C)C (plate: PM7)	10300 (active)
CC(C)C[C@H](NC(=O)CN)C(=O)O (plate: PM6)	969
CSCCC(NC(=O)C(N)CC(C)C)C(=O)O (stereo not given) (plate: PM6)	1220
CSCC[C@H](NC(=O)[C@@H](N)[C@@H](C)O)C(=O)O (plate: PM7)	2920 (active)
NC(N)=NCCC[C@H](NC(=O)[C@@H](N)Cc1c[nH]c2ccccc12)C(=O)O (plate: PM7)	12000 (active)
CC[C@H](C)[C@H](N)C(=O)N[C@H](C(=O)O)C(C)C (plate: PM6)	2860 (active)
CSCC[C@H](NC(=O)[C@@H](N)Cc1ccccc1)C(=O)O (plate: PM8)	805
